Screening data as filed in PubChem BioAssay.
In the library only some 7.3% were active in any assay of this set; here they are far more common.
Tau fibril ThT = inhibitors of human tau fibril formation, thioflavin T binding | recombinant tau K18 P301L, heparin-induced fibrillization, ThT fluorescence | Potency, µM (doses to about 57.4 µM), for the others: at the highest dose activity, negative = inhibition, hits mostly inhibitors | actives 2.1% (n = 270,000) | AID 1460; also: nearly all actives have a fitted effect of over 55% in size
Target sequence (P10636 561-689 P618L limits assumed): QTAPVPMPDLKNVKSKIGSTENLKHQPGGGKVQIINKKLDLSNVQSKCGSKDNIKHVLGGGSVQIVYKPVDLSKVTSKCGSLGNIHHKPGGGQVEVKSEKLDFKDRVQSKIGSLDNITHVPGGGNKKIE
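Aggregation was driven by heparin (20 uM final) acting on recombinant tau […] bearing P301L in 100 mM sodium acetate pH 7; fibrils were detected with Thioflavin T.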
Gal4-VP16 FLuc = counter-screen for ROR gamma inhibitors: Gal4-VP16 reporter; Drosophila S2 Gal4-VP16 UAS-luciferase, luminescence, 20 h; Potency, µM (doses to about 53.6 µM), for the others: top-dose activity, negative = inhibition, usual class: inhibitors; actives 3.5% (n = 310,000); AID 2546;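 also: Gal4-VP16 expression switched on by copper sulfate through the metallothionein promoter; nearly all actives have a fitted effect of over 50% in size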
RORgamma inh = ROR gamma (mouse) transcription inhibition; P51450; Drosophila S2 Gal4-RORgamma UAS-luciferase reporter, 20 h; Potency, µM (titrated, usually from 53.6 µM), for inactives: at the highest dose activity change, negative = inhibition, actives largely listed as inhibitors; actives 5.4% (n = 310,000); AID 2551; also: nearly all actives have a fitted effect of over 60% in size
Target sequence (P51450 whole entry, looked up, the tested form may be a part): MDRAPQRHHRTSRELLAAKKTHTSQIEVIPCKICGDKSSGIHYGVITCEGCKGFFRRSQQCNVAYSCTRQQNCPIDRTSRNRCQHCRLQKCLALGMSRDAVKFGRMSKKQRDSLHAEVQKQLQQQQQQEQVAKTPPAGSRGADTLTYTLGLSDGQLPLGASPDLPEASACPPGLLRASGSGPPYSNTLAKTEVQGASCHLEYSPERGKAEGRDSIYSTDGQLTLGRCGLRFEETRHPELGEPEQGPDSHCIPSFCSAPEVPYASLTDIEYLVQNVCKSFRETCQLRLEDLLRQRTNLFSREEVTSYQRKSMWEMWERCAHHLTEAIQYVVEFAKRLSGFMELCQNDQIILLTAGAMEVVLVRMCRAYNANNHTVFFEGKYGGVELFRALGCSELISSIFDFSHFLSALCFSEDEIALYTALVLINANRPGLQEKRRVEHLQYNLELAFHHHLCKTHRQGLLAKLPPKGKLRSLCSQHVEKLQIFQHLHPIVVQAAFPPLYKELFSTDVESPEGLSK
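Stable Schneider cell line, Gal4 DNA-binding domain fused to ROR gamma, UAS-luciferase. Cmpd 1 hr RT → CuSO4 700 uM final → 20 hr RT → luciferase reagent 10 min → luminescence.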
Tau fluor counter = counter-screen for tau fibril formation inhibitors. AID 1463. Potency, µM (doses to about 57.7 µM), without a hit: at the top dose activity change, negative = decrease. tau K18 P301L Alexa594 fluorescence, heparin fibrillization. actives 0.93% (n = 280,000); also: nearly all actives have a fitted effect of over 55% in size
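Human tau K18 P301L (15 uM unlabeled, 0.24 uM Alexa 594-labeled) in 100 mM sodium acetate pH 7 with 20 uM heparin, 6 hr at 37 C. ThT 30 uM added, 1 hr ambient; Alexa 594 FP and total fluorescence read at 555/632 nm.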
Tau FP inhib = blocks human tau fibril formation measured by polarization; AID 1468; Potency, µM (top dose mostly 57.7 µM), without a hit: at the top dose activity, negative = inhibition, usual class: inhibitors; actives 0.39% (n = 280,000); K18 P301L tau heparin fibrillization, Alexa594 FP, 6 h; P10636; also: nearly all actives have a fitted effect of over 55% in size
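K18 P301L tau (15 uM unlabeled/0.24 uM Alexa 594-labeled, final) + compound + heparin 20 uM final; 100 mM NaOAc pH 7; 6 hr 37 C; ThT 30 uM final added, 1 hr RT; FP ex 555/em 632 nm.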
Active calls of the source: *; ? = inconclusive; · = no result shown; [ ] = dose if it differs, or a comment. Calls follow the shape of the dose curve; as a rule, active = well fitted curve in the direction sought with a large enough effect; inconclusive = small, poorly fitted or top-dose-only effect, or another doubt; inactive = no such curve, though single readings can be large; an effect the other way counts as inactive or inconclusive. % is scaled to controls: 0 for no effect and ±100 for the full control effect; potency is read from the fitted curve at half-maximal effect.

SMILES	Tau fibril ThT	Gal4-VP16 FLuc	RORgamma inh	Tau fluor counter	Tau FP inhib
Cc1ccc(C2=CSC3=NNC4(CCCCC4)NN23)cc1	?	-3%	-39%	-26%	0%
COc1cc(C(=O)Cc2nc3ccccc3n2C)cc(OC)c1OC	·	13µM*	6.3µM*	·	·
Cc1cccc(C)c1OCc1nc2c3cnn(-c4ccccc4F)c3ncn2n1	-17%	·	·	-10%	0%
O=C(N/N=C1/C[C@@H](O)[C@@H](O)[C@@H]2[C@@H]3C(=O)N(Cc4ccc5c(c4)OCO5)C(=O)[C@H]3CC[C@H]12)OCc1ccccc1	-5%[11.5 µM]	2%[10 µM]	2%[10 µM]	-4%[11.6 µM]	-3%[11.6 µM]
O=C(NC1CCCCC1)C1CCCN(S(=O)(=O)c2ccc(F)cc2)C1 (centres undefined)	·	-5%	-26%	·	·
C/C(CC(=O)NC1CCCC1)=N\NC(=O)C1CCCCC1	-6%	-3%	16µM*	-12%	-7%
CCOc1ccccc1NC(=S)/C(=C(\[O-])c1ccc2c(c1)OCCO2)[n+]1ccc(CC)cc1	?	1%	-21%	-19%	?
NNc1nc(-c2ccccc2)cc(-c2ccc(Br)cc2)n1	·	?	18µM*	·	·
Cc1ccc(NC(=S)NCC23C=CC(O2)C2C(=O)N(c4ccc(C)cc4)C(=O)C23)cc1 (centres undefined)	-15%	14µM*	?	-5%	9%
COCCCNC(=S)N1CCN(C(c2ccccc2)c2ccccc2)CC1	·	?	16µM*	·	·
Cc1ccc(CCNC(=O)c2c(C)oc3ncn(CC(C)C)c(=O)c23)cc1	-14%	·	·	-20%	-4%
Cc1cccn2c(=O)cc(COc3ccc(NC(=O)C(C)C)cc3)nc12	3%	·	·	7%	-3%
NS(=O)(=O)c1cc(C(=O)N=Nc2c(O)[nH]c3ccccc23)ccc1Cl	14µM*	?	-44%	-30%	1%
C/C(CC(=O)NC1CCCCC1)=N\NC(=O)c1ccc(Br)cc1	·	11µM*	13µM*	·	·
O=C(NNC(=O)c1ccccc1C(=O)O)c1ccc(-c2ccccc2)cc1	?	1%	14µM*	-19%	0%
Cc1ccc2nc(-c3ccccn3)c(Nc3ccccc3C)n2c1	?	-7%[10 µM]	14µM*	?	-6%
N#CC1=C(N)SC(N)=C(C#N)C1C1CC=CCC1 (centres undefined)	-3%	?	16µM*	-5%	2%
CCCCn1c(-c2csc3c2CCCC3)n[nH]c1=S	?	?	3.5µM*	-16%	-3%
CCN1CCN(CCCNC(=O)c2cc3c(=O)n(C)c4ccccc4c3s2)CC1	-14%	·	·	0%	-2%
C=C(C)Cn1c(SCC(=O)N/N=C/c2c(O)ccc3ccccc23)nc2ccccc2c1=O	-2%	2.5µM*	0.63µM*	?	-14%
CC(=O)Nc1ccc(/C=C/c2ccc3c([N+](=O)[O-])cccc3n2)cc1	1.4µM*	?	39%	-11%	14%
CC1CCCN(S(=O)(=O)c2ccc(NC(=O)c3nc(SC(C)C)ncc3Cl)cc2)C1 (centres undefined)	?	·	·	?	-10%
Cc1ccc(-n2c(SCC(N)=O)nnc2-c2ccco2)cc1	·	1%	2%	·	·
CCCCNC(=O)c1ccc2c(c1)NC(=O)C(CS(=O)(=O)Cc1ccc(C)cc1)N2 (centres undefined)	-12%	·	·	-7%	-10%
CC(C)(C)C1CCc2[nH]c3ccccc3c(=O)c2C1 (centres undefined)	-10%	-29%	?	-4%	4%
SMILES	Tau fibril ThT	Gal4-VP16 FLuc	RORgamma inh	Tau fluor counter	Tau FP inhib
CC(C)CO/N=C1/[C@H]2O[C@@H]2[C@@H](O)[C@H]2[C@H]1CCn1c(=O)n(-c3ccccc3)c(=O)n12	-6%[11.5 µM]	3%[10 µM]	0%[10 µM]	-9%[11.6 µM]	-5%[11.6 µM]
COc1ccc(/C=N/Nc2nc(=O)[nH]nc2C)cc1[N+](=O)[O-]	?	1%	-4%	-8%	-4%
Nc1c(C=C2C=CC(=O)C=C2)c(=O)nc2snc(SCc3ccccc3)n12	7.9µM*	-4%	?	?	?
CC(=O)Nc1cccc(NC(=O)COc2ccccc2C)c1	·	4%	36%	·	·
Cc1ccc(-n2ncc3c(NNC(=O)c4ccco4)ncnc32)cc1Cl	·	4µM*	3.2µM*	·	·
COc1ccccc1N(CC(=O)N/N=C/c1c(O)ccc2ccccc12)S(C)(=O)=O	-3%	?	13µM*	?	?
O=[N+]([O-])c1ccc2nc(-c3ccccc3)cc(-c3ccccc3)c2c1	-1%	-3%	14%	-8%	7%
CO[C@@H]1COC(=O)C/C=C\[C@H](C)[C@H](OC)COC(=O)[C@H](C)NC(=O)C/C=C\[C@H]1C	-3%[11.5 µM]	2%[10 µM]	1%[10 µM]	-5%[11.6 µM]	3%[11.6 µM]
O=C(N/N=C/c1ccco1)C(O)C(O)C(=O)N/N=C/c1ccco1 (centres undefined)	·	-2%	-5%	·	·
Cc1ccc(-n2c(COc3ccccc3)n[nH]c2=S)cc1	-8%	?	2.5µM*	0%	0%
S=C(NCc1ccncc1)NC1CCCC1	0%	4%	-11%	-3%	0%
CCOC(=O)c1c(C)oc2c1c(C=NCc1ccccn1)c(O)c1ccccc12	13µM*	?	6.3µM*	?	-8%
Cc1ccc(/C(=N/Nc2ncnc3ccccc23)C(=O)O)cc1	·	0.89µM*	0.05µM*	·	·
O[C@@H]1CCN2Cc3ccccc3N=C12	·	-7%	-2%	·	·
CCOC(=O)c1ccc(CC(=O)c2ccc(O)cc2O)o1	?	14%	18%	-27%	-3%
CCOc1ccccc1Nc1nc(-c2sc(NC(=O)c3ccco3)nc2C)cs1	?	2%	5%	?	7%
CCOC(=O)c1c(-c2ccc(-c3ccccc3)cc2)csc1NC(=O)CNCCN(C)C	·	1.6µM*	0.63µM*	·	·
COc1cccc(-c2nnc3sc(CN4CCCCC4)cn23)c1	10%	·	·	7%	8%
CC(=O)c1c(N2CCN(C)CC2)nc(=S)n(Cc2ccccc2)c1C	4%	-4%	-1%	7%	1%
CC1(N)CCC(C(C)(C)N)CC1 (centres undefined)	·	7%	8%	·	·
CC(=O)N1CCN(C2=NC(=O)/C(=C/c3ccc(OS(=O)(=O)c4ccccc4)cc3)S2)CC1	·	0%	33%	·	·
COc1ccc(N2CCN(c3nc(=S)n(-c4ccccc4)c(C)c3C(C)=O)CC2)cc1	28µM*	3%	?	-24%	?
CCCOc1ccc(C(=O)NNC(=S)NC(=O)c2cc(-c3ccc(Cl)cc3)nc3ccccc23)cc1	-4%	?	0.11µM*	-19%	14%
O=C(/C=C/c1ccc(Cl)c(Cl)c1)N1CCOCC1	·	14%	?	·	·
COc1ccc2c(c1)c1c(c(=O)n(-c3cccc(C)c3)c(=O)n1CC(=O)Nc1c(C)cc(C)cc1C)n2C	-14%	·	·	-21%	-7%
